# Screens as filed in PubChem.
# ABHD5-PLIN5 inh = ABHD5-PLIN5 protein interaction inhibition. Q00G26+Q8WTS1. Split G. princeps luciferase complementation, luminescence, 4 h. inhibition, % at 4 µM. actives 0.78% (n = 360,000);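 active = inhibition above the mean inhibition across every tested compound plus 3 SD, cut at about 22% in these data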;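 also: 0% = DMSO only wells and the 100% control is not disclosed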
# PRMT1 FP inh = blocks human protein arginine methyltransferase 1 | Q99873 | recombinant PRMT1, activity-based probe fluorescence polarization | inhibition, % at 2.79 µM | actives 1.3% (n = 370,000);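 active = inhibition above about 21% made by adding two undisclosed values, limit read from the data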
# Target sequence (Q99873 whole entry, looked up): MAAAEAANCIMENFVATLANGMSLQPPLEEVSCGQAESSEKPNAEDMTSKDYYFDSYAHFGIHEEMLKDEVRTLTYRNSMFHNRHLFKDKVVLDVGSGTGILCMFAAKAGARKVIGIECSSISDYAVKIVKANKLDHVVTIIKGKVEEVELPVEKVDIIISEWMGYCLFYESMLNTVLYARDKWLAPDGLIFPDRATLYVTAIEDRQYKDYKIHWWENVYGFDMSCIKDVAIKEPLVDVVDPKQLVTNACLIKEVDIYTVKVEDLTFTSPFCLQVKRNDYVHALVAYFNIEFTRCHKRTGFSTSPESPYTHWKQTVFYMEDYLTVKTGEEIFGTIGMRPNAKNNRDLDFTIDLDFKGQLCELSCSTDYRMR
# rCAG RNA binder = molecules binding r(CAG) RNA repeats; inhibition, % at 3 µM; AID 651821; r(CAG) RNA repeat, TO-PRO-1 dye displacement fluorescence; actives 1.3% (n = 370,000);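 active = inhibition above the plate cutoff, the mean of all test compounds on that plate plus 3 SD, cut at about 35% in these data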;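 also: 0% = DMSO alone and 100% = 100 µM mitoxantrone as full dye displacement; higher means more dye released from RNA so lower well fluorescence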
# ALR inh = blocks human ALR sulfhydryl oxidase activity; P55789; purified ALR, DTT oxidation, H2O2 HRP-luminol luminescence; inhibition, % (test concentration not listed); actives 3.8% (n = 290,000); AID 485317;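 active = mean replicate inhibition above about 79%, with every replicate also reaching it, limit read from the data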
# Target sequence (P55789 whole entry, looked up): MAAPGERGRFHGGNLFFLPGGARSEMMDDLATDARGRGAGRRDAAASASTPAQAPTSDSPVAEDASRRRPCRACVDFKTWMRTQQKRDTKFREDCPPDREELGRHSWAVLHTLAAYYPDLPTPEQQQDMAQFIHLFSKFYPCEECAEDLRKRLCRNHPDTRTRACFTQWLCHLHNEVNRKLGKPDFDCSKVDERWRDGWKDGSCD
# Rtt109 HAT inh = C. albicans Rtt109 histone acetyltransferase inhibition; Q5AAJ8; purified Rtt109/Vps75, ThioGlo CoA-SH fluorescence, 4 h; inhibition, % at 34.9 µM; actives 0.16% (n = 330,000); AID 540336;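 active = inhibition of at least 50% in every replicate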
# LANA-H2A inh = blocks KSHV LANA binding to histone H2A/H2B | Q9QR71 | actives 0.6% (n = 320,000) | AID 2629 | inhibition, % (concentration not given with the values) | cell-free LANA-H2A/H2B peptide, fluorescence polarization; in the data active = inhibition mostly above about 10%, no sharp cut-off; inactive = mostly below about 6.7%
# Active calls of the source: *; i = inactive; ? = inconclusive; / = no result shown. A selection: hits, their analogues and other compounds. The true share with any hit is near 5.9%.
SMILES,ABHD5-PLIN5 inh,PRMT1 FP inh,rCAG RNA binder,ALR inh,Rtt109 HAT inh,LANA-H2A inh
CC(=O)Nc1ccc(NC(=O)CC2Nc3cccc4cccc(c34)NC2=O)cc1 (stereo not given),-3,13,10,86*,-2,-2
C[C@@H]1CN([C@@H](C)CO)C(=O)c2cc(Br)cnc2O[C@@H]1CN(C)S(=O)(=O)c1ccc(F)cc1,-1,-2,2,/,/,/
O=C1CS/C(=N/N=C/c2ccco2)N1Cc1ccc(F)cc1,6,10,4,90*,/,3
Cc1ccc(S(=O)(=O)Nc2ccc(O)c3ncccc23)cc1,1,0,6,88*,8,-1
Cc1ccccc1C(=O)NNS(=O)(=O)c1ccc(F)cc1,5,2,2,/,/,/
COc1cccc(NC(=O)CN(C)C(=O)CSCC(=O)Nc2ccc(C)cc2)c1,-5,2,8,99*,8,-2
O=c1cc(-c2ccccc2)oc2cc(O)ccc12,-4,-5,7,/,5,/
CC(C)(C)OC(=O)NCCCCCc1nnc(SCc2c(F)cccc2Cl)o1,-5,0,-9,/,10,14*
O=C(NC1CCCCC1)N1CCN(S(=O)(=O)c2ccc(F)cc2)CC1,-1,-3,-6,-3,-9,17*
C#CCOCCOCCOCCNc1nc(N2CCN(C(=O)CCCCCCCCCCNC(=O)[C@H](CCCCN)n3cc(CCO)nn3)CC2)nc(N2CCN(C(=O)CCCCCCCCCCNC(=O)[C@H](CCCCN)n3cc(C[C@@H](C)CC)nn3)CC2)n1,/,/,/,-46,/,-12
CCc1noc(C)c1C(=O)Nc1ccccc1N1CCOCC1,6,-1,-5,-8,-14,3
O=C(Cn1ccc2cc(S(=O)(=O)N3CCCC3)ccc21)NCCc1ccccc1,2,-4,4,7,12,12*
COC(=O)C(C)Sc1nnc(Cc2cc(=O)[nH]c(=O)[nH]2)n1-c1cc(C)ccc1C (stereo not given),-3,-3,0,91*,-3,2
COc1ccc(C2=NOC(Cn3nc(C(=O)NCc4ccccc4OC)cc3-c3ccccc3)C2)cc1 (stereo not given),0,1,8,-5,5,7
COc1ccc(NC(=O)c2cc(-c3cc(F)ccc3OC(C)C)n[nH]2)c(C)c1,-4,0,5,/,/,/
COC(=O)NNC(=O)c1ccc(Cl)cc1Cl,3,-1,4,-3,5,2
COc1cc(C2Nc3ccccc3NC3=C2C(=O)CC(C)(C)C3)cc(OC)c1OC (stereo not given),3,1,2,75,0,1
COc1ccc2nc(C)cc(Nc3ccc(N4CCOCC4)cc3)c2c1,3,2,8,16,-22,-4
O=C(CSc1ccccc1)Nc1cccc(NC(=O)c2ccco2)c1,-4,-1,-5,-8,/,-4
CCn1cc(SCC(=O)N2CCc3ccccc32)c2ccccc21,-8,5,1,98*,-6,3
COc1ccccc1N1CCN(/N=C/c2cccc(O)c2)CC1,-11,-3,-5,51,3,-3
Cc1cccc(-n2c(Cc3ccccc3)n[nH]c2=S)c1,-1,1,-3,5,25,1
O=C(CCCCCCCC(=O)N1CCCCCC1)N1CCCCCC1,2,1,-3,/,6,/
CCN1CCN(Cc2ccc(NC(=O)c3ccc(C)c(NC(=O)c4nccn4C)c3)cc2C(F)(F)F)CC1,4,-1,1,-11,5,4
CCN1CCCc2cc(CN(CCN3CCOCC3)C(=S)Nc3cc(F)cc(F)c3)ccc21,-11,0,-5,94*,2,1
SMILES,ABHD5-PLIN5 inh,PRMT1 FP inh,rCAG RNA binder,ALR inh,Rtt109 HAT inh,LANA-H2A inh
O=C(CSc1nnc(COc2ccc(Cl)cc2)n1Cc1ccco1)Nc1ccc(OCc2ccccc2)cc1,/,-1,21,/,/,/
CCn1c(CN(C)c2ccccc2)nc2ccccc21,5,-5,3,98*,6,3
O=C(O)/C(=C\c1cn(-c2ccccc2)nc1-c1cccnc1)NC(=O)c1ccccc1,2,0,2,0,-1,-2
CCOc1nc2ccccc2nc1NS(=O)(=O)c1ccccc1,11,0,6,-2,-7,-2
O=C(NC(=S)Nc1ccccc1N1CCOCC1)c1sc2ccccc2c1Cl,-2,0,1,-13,3,-2
C/C(=N\NC(=S)Nc1ccc(F)cc1)C1CC1,-6,1,1,98*,7,7
C=CCSc1nnc2c(n1)OC(c1c(C)[nH]n(-c3ccccc3)c1=O)Nc1ccccc1-2 (stereo not given),-6,11,41*,7,13,-3
O=C(CCc1ccccn1)N1CCCC(Nc2ccc(F)cc2)C1 (stereo not given),1,0,-3,99*,-10,4
Cc1csc(Nc2ccccc2)[n+]1C,-1,1,-4,98*,0,-1
N#CCCN(C(=O)CSc1ccc2c(c1)OCCO2)c1ccc(F)cc1,0,15,-5,98*,-1,1
CCN(Cc1cn(Cc2ccccc2)nn1)S(=O)(=O)c1ccc(N2CCCC2)cc1Br,/,-2,7,/,/,/
CC1=NNC(=O)C1CC(=O)N/N=C/C(C)=C/c1ccccc1 (stereo not given),-4,-2,2,94*,1,-3
COc1cccc2cc(C(C)N(CCCN3CCOCC3)C(=S)Nc3cccc(C)c3)oc12 (stereo not given),-4,-8,-8,4,37,13*
COc1ccc(NC(=O)/C=C2\SC(=O)NC2=O)cc1,9,12,3,97*,3,-2
COc1ccc(NC(=O)N(C)C[C@@H]2OCc3cnnn3CCCC(=O)N([C@@H](C)CO)C[C@@H]2C)cc1,/,3,4,/,/,/
CC1(C)NC(C(=O)O)Cc2c1[nH]c1ccccc21 (stereo not given),-6,0,1,-8,-2,7.0*
Cc1[nH]n(C2=NCCS2)c(=O)c1N=Nc1ccccc1,-3,5,-2,92*,4,-3
CC(C)NC(=O)/C(C#N)=C\c1ccc(N(C)C)o1,9,-52,-51,97*,8,-25
CC(C(=O)NC1C=CS(=O)(=O)C1)N1C(=O)/C(=C\c2ccccc2)SC1=S (stereo not given),8,10,5,99*,?,-1
CCn1c(CNc2ccc(Cl)cc2)nnc1SCCN1CCCCC1,4,-3,-1,98*,-2,5
CCCCN(C(=O)c1ccc(N2CCCC2=O)cc1)c1c(N)n(Cc2ccccc2)c(=O)[nH]c1=O,3,-2,4,-5,-1,0
Cn1c(SCC(=O)Nc2cccc(F)c2)nc2c(c1=O)SCC2,-3,-1,0,94*,-6,1
CCN(CC)c1ccc(/C=N/NC(=O)c2ccc3nc[nH]c3c2)cc1,-6,-5,7,99*,19,5
CCCCCCCCOc1ccc(C(=O)O)cc1,13,1,16,52,25,112*
Cc1cc2nc(C(C)(C)C)c(Cc3cccc(F)c3)n2c(C)c1Br,-11,-2,5,/,/,/
O=C(NCc1ccco1)Nc1ccc(Br)cc1,14,-1,-1,/,9,0
